# From the supplement of paper PMC4466140
# Key:
# Test in all cases: SPOT peptide array binding signal intensity (averaged, normalized) (arbitrary units (background-subtracted, floor 0; scale differs between SH3 domains)); higher = stronger binding of the SH3 domain to the peptide
# AgAbp1 = target: AgAbp1
# Summary of the method: (§1)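 Cellulose membranes carried synthetic 15-mer peptides with cysteines swapped for serines. These were incubated overnight at 4°C with 10 μg/ml of GST-fused SH3 domains from four yeast species in TBS-based blocking buffer. Binding signal, detected with anti-GST antibody and quantified in Genespotter, is the normalized, background-subtracted spot intensity averaged over replicates, in arbitrary units specific to each domain.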
# AgBbc1 = target: AgBbc1
# Summary of the method: as §1
# AgBem1-D1 = target: AgBem1-D1
# Summary of the method: as §1
# AgBzz1-D1 = target: AgBzz1-D1
# Summary of the method: as §1
# AgBzz1-D2 = target: AgBzz1-D2
# Summary of the method: as §1
# AgCyk3 = target: AgCyk3
# Summary of the method: as §1
# AgFus1 = target: AgFus1
# Summary of the method: as §1
# AgHof1 = target: AgHof1
# Summary of the method: as §1
# AgHse1 = target: AgHse1
# Summary of the method: as §1
# AgLsb1 = target: AgLsb1
# Summary of the method: as §1
# AgLsb4 = target: AgLsb4
# Summary of the method: as §1
# AgMyo5 = target: AgMyo5
# Summary of the method: as §1
# AgNbp2 = target: AgNbp2
# Summary of the method: as §1
# AgRvs167 = target: AgRvs167
# Summary of the method: as §1
# AgSho1 = target: AgSho1
# Summary of the method: as §1
# AgSla1-D1-D2 = target: AgSla1-D1-D2
# Summary of the method: as §1
# AgSla1-D3 = target: AgSla1-D3
# Summary of the method: as §1
# CaAbp1-D1 = target: CaAbp1-D1
# Summary of the method: as §1
# CaAbp1-D2 = target: CaAbp1-D2
# Summary of the method: as §1
# CaBbc1 = target: CaBbc1
# Summary of the method: as §1
# CaBem1-D1 = target: CaBem1-D1
# Summary of the method: as §1
# CaBzz1-D1 = target: CaBzz1-D1
# Summary of the method: as §1
# CaBzz1-D2 = target: CaBzz1-D2
# Summary of the method: as §1
# CaCyk3 = target: CaCyk3
# Summary of the method: as §1
# CaFus1 = target: CaFus1
# Summary of the method: as §1
# CaHof1 = target: CaHof1
# Summary of the method: as §1
# CaHse1 = target: CaHse1
# Summary of the method: as §1
# CaLsb1 = target: CaLsb1
# Summary of the method: as §1
# CaLsb4 = target: CaLsb4
# Summary of the method: as §1
# CaMyo5 = target: CaMyo5
# Summary of the method: as §1
# CaNbp2 = target: CaNbp2
# Summary of the method: as §1
# CaRvs167 = target: CaRvs167
# Summary of the method: as §1
# CaRvs167-3 = target: CaRvs167-3
# Summary of the method: as §1
# CaSho1 = target: CaSho1
# Summary of the method: as §1
# CaSla1-D1-D2 = target: CaSla1-D1-D2
# Summary of the method: as §1
# CaSla1-D3 = target: CaSla1-D3
# Summary of the method: as §1
# ScAbp1 = target: ScAbp1
# Summary of the method: as §1
binder,measurement,setting,value
RTRRRPPPPPIPSTQ,SPOT peptide array binding signal intensity,AgAbp1,334
same,SPOT peptide array binding signal intensity,AgBbc1,531
same,SPOT peptide array binding signal intensity,AgBem1-D1,308
same,SPOT peptide array binding signal intensity,AgBzz1-D1,3430
same,SPOT peptide array binding signal intensity,AgBzz1-D2,1460
same,SPOT peptide array binding signal intensity,AgCyk3,2
same,SPOT peptide array binding signal intensity,AgFus1,87
same,SPOT peptide array binding signal intensity,AgHof1,256
same,SPOT peptide array binding signal intensity,AgHse1,91
same,SPOT peptide array binding signal intensity,AgLsb1,370
same,SPOT peptide array binding signal intensity,AgLsb4,136
same,SPOT peptide array binding signal intensity,AgMyo5,339
same,SPOT peptide array binding signal intensity,AgNbp2,2690
same,SPOT peptide array binding signal intensity,AgRvs167,99.3
same,SPOT peptide array binding signal intensity,AgSho1,27
same,SPOT peptide array binding signal intensity,AgSla1-D1-D2,23
same,SPOT peptide array binding signal intensity,AgSla1-D3,735
same,SPOT peptide array binding signal intensity,CaAbp1-D1,748
same,SPOT peptide array binding signal intensity,CaAbp1-D2,1060
same,SPOT peptide array binding signal intensity,CaBbc1,965
same,SPOT peptide array binding signal intensity,CaBem1-D1,124
same,SPOT peptide array binding signal intensity,CaBzz1-D1,7320
same,SPOT peptide array binding signal intensity,CaBzz1-D2,4870
same,SPOT peptide array binding signal intensity,CaCyk3,53.5
same,SPOT peptide array binding signal intensity,CaFus1,452
same,SPOT peptide array binding signal intensity,CaHof1,0.5
same,SPOT peptide array binding signal intensity,CaHse1,21
same,SPOT peptide array binding signal intensity,CaLsb1,1.25
same,SPOT peptide array binding signal intensity,CaLsb4,1170
same,SPOT peptide array binding signal intensity,CaMyo5,19.8
same,SPOT peptide array binding signal intensity,CaNbp2,1440
same,SPOT peptide array binding signal intensity,CaRvs167,111
same,SPOT peptide array binding signal intensity,CaRvs167-3,22.5
same,SPOT peptide array binding signal intensity,CaSho1,98
same,SPOT peptide array binding signal intensity,CaSla1-D1-D2,2100
same,SPOT peptide array binding signal intensity,CaSla1-D3,391
same,SPOT peptide array binding signal intensity,ScAbp1,114
